# Screens deposited in PubChem by National Center for Advancing Translational Sciences (NCATS).
# Only some compounds are listed: those with a hit (about 12% of all), similar ones and a draw of the others.
# G9a block = qHTS Assay for Inhibitors of Histone Lysine Methyltransferase G9a. G9a H3K9 monomethylation, AlphaScreen, 2 h. Potency, µM (titrated, usually from 102 µM), usual class: inhibitors. 8.8% of 350,000 active. Histone-lysine N-methyltransferase EHMT2 (Homo sapiens), Q96KQ7; also: nearly all actives have a fitted effect of over 75% in size
#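 Quantitative HTS format: methyltransferase activity on a biotin-tagged H3K9 peptide is measured by AlphaScreen, using a rabbit anti-monomethyl-H3K9 antibody with streptavidin donor and anti-IgG acceptor beads. Final levels are 20 nM enzyme, 500 nM peptide, 20 uM SAM; 2 h RT.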
# JMJD2A Tudor inh = qHTS Assay for Inhibitors of JMJD2A-Tudor Domain; AlphaScreen JMJD2A-Tudor / H3K4me3 peptide binding; Potency, µM (doses to about 114 µM), usual class: inhibitors; 4.4% of 390,000 active; AID 504339, 2011; also: nearly all actives have a fitted effect of over 50% in size
# Sfp inh = qHTS Assay for Inhibitors of Bacillus subtilis Sfp phosphopantetheinyl transferase (PPTase); 4'-phosphopantetheinyl transferase ffp (Bacillus subtilis), Q9F4F7; AID 1490, 2009; Biochemical Sfp PPTase activity, qHTS; Potency, µM, most hits filed as inhibitors; 3.5% of 310,000 active;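 also: the enzyme is Sfp with the accession as filed and its product quenches rhodamine fluorescence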
#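 Compounds were incubated with enzyme (final 15 nM) for 15 min at room temperature before substrate addition started the reaction. Fluorescence at 525 nm excitation, 598 nm emission was recorded immediately and after 30 minutes.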
# L3MBTL1 block = qHTS Assay for the Inhibitors of L3MBTL1 | Potency, µM (highest dose often 57.1 µM), actives largely listed as inhibitors | 0.66% of 230,000 active | Lethal(3)malignant brain tumor-like protein 1 (Homo sapiens), Q9Y468 | AlphaScreen L3MBTL1–H3K9me1 peptide binding; also: nearly all actives have a fitted effect of over 60% in size
# Target sequence (Q9Y468 whole entry, looked up): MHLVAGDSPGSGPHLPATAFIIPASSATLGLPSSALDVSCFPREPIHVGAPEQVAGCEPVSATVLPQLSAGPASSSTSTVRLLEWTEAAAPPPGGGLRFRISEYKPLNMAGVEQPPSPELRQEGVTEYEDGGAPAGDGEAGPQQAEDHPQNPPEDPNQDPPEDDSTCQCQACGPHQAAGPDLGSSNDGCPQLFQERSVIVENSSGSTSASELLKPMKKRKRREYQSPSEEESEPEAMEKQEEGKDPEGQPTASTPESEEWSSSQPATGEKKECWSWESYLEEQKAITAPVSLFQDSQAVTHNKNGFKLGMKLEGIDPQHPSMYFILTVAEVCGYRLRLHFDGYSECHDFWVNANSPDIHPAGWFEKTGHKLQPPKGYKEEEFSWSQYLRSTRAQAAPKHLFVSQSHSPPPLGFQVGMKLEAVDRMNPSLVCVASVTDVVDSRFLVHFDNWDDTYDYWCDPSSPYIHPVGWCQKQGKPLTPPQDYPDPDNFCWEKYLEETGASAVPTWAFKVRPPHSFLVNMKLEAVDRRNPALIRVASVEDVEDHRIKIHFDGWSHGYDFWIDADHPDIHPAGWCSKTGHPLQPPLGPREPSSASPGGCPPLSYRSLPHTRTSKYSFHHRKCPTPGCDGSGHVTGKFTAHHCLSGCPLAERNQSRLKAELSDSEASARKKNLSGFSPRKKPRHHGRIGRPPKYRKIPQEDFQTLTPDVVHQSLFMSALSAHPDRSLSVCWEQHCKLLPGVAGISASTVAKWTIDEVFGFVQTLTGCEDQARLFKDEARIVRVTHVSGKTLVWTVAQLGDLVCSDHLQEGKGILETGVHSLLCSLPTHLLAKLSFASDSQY
#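 L3MBTL1 50 nM + b-AHA-H3(1-15)K9me1 75 nM, 30 min RT; compound added, 30 min RT; streptavidin donor/Ni-chelate acceptor beads 10 ug/mL each final, 30 min RT dark; AlphaScreen read.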
# HP1b chromo inh = HTS for Inhibitors of HP1-beta Chromodomain Interactions with Methylated Histone Tails; AID 540317, 2011; Potency, µM (series often up to 114 µM), hits mostly inhibitors; 0.56% of 390,000 active; Chromobox protein homolog 1 (Homo sapiens), P83916; AlphaScreen HP1-beta / biotin-H3K9me3 peptide binding; also: nearly all actives have a fitted effect of over 70% in size
#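 Compound inhibition of the preformed complex between 50 nM HP1-beta and 50 nM biotinylated H3K9me3 peptide was read by AlphaScreen. Buffer was PBS pH 7.4 with 0.01% Tween-20. Incubations ran 30 min at room temperature, with 10 ug/mL donor/acceptor beads.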
# BAZ2B inh = qHTS Assay for Inhibitors of BAZ2B | Bromodomain adjacent to zinc finger domain protein 2B (Homo sapiens), Q9UIF8 | AlphaScreen BAZ2B-H3K14Ac peptide displacement | Potency, µM (titrated, usually from 114 µM), usual class: inhibitors | 4.4% of 360,000 active | AID 504333, 2011; also: nearly all actives have a fitted effect of over 60% in size
#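 AlphaScreen luminescence quantifies BAZ2B engagement of H3K14Ac peptide; the protein and biotinylated peptide are both at 50 nM final, buffer PBS pH 7.4 with 0.01% Tween-20, all steps at room temperature.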
# A number is an active result; – = inactive; ? = inconclusive; · = no result shown; [ ] = remark or other dose. Calls follow the shape of the dose curve; as a rule, active = well fitted curve in the direction sought with a large enough effect; inconclusive = small, poorly fitted or top-dose-only effect, or another doubt; inactive = no such curve, though single readings can be large; an effect the other way counts as inactive or inconclusive.
SMILES,G9a block,JMJD2A Tudor inh,Sfp inh,L3MBTL1 block,HP1b chromo inh,BAZ2B inh
CC(C)N(C(=O)CSc1nnc(Cn2nnc3ccccc32)n1C)C(C)C,–[12.7 µM],–,–,·,–,–
Fc1ccccc1C1c2[nH]c3ccccc3c2CCN1CCCn1cccn1 (configuration not stated),39.8µM,?,–,?,–,–
O=C(Nc1nnc(C2=COCCO2)o1)c1ccc(Br)cc1,·,·,–,·,·,?
O=C(NCCc1ccccc1)C1CCN(Cc2cc3ccccc3n2Cc2cccc(Cl)c2)CC1,–,–,·,·,–,–
COc1ccc(-c2cc(C(=O)Nc3cccc(C(C)=O)c3)no2)cc1OC,–,–,·,·,–,–
COC(=O)c1ccccc1N1C(=O)[C@@H]2C(c3ccc(F)cc3)=NO[C@@H]2C1=O,–,–,–,–,–,·
CSc1nnc(-c2cc3c(s2)-c2ccccc2CC3)o1,–,–,17.8µM,–,–,–
COc1ccc2c(c1)-c1nc(NC(=O)c3cccc(Br)c3)sc1CC2,?,–,·,·,–,–
CCN(Cc1nc(-c2ccc(OC)cc2)oc1C)S(=O)(=O)c1ccc(C)cc1,?,–,·,·,?,?
COc1ccc(-c2ccc(SCC(=O)N3CCCC3)nn2)cc1OC,?,–,–,–,–,–
CC[C@@]1(c2cccc(C)c2)C(=O)N(C(=O)OC)N1C(=O)OC,45µM,–,–,–,–,?
O=C(NCCc1ccccc1)c1cnc2n(c1=O)CCS2,–,–,–,·,–,·
CC(=O)c1cccc(NC(=O)c2cc(=O)[nH]c3ccccc23)c1,45µM,–,–,·,–,–
CCOC(=O)CNC(=O)CSc1nnc(SCC(=O)NCC(=O)OCC)s1,18µM,–,?,–,–,–
S=c1[nH]c2ccc(Cl)cc2[nH]1,1.6µM,45µM,–,–[11.4 µM],?,–
Cc1cccnc1NC(=S)NCCc1ccccc1,0.71µM,20µM,40µM,–,?,35µM
COc1ccc2c(c1)c(=O)oc1c(C)c(OCC(=O)N3CCc4ccccc4C3)ccc12,·,–,–,–,–,–
CCCOc1ccc(CCC(=O)O)cc1,·,–,–,–,–,–
NS(=O)(=O)c1ccc(CCNCC(=O)NCc2ccccc2Cl)cc1,–,28.2µM,–,·,–,50.1µM
Clc1ccc2nc(CN3CCCCCC3)cn2c1,–[0.0925 µM],89µM,–,–,–,?
Cc1nc(N2CCOCC2)c2nc(-c3ccccc3)n(CC3CCN(C)CC3)c2n1,·,·,–,·,·,·
COc1ccc(OC)c(-n2c(Cn3c(-c4ccccn4)nc4ccccc43)n[nH]c2=S)c1,2.5µM,7.9µM,25µM,–,?,?
Cc1c(C)c2ccc(OCC(=O)NCCCn3ccnc3)c(C)c2oc1=O,–,–,–,·,–,79µM
O=C(O)c1cnn(-c2nc(-c3cccc(F)c3)cs2)c1C(F)(F)F,50µM,–[11.4 µM],–,–,–,–
Cc1ccc(C(=O)N2CCN(c3cc4c(cc3[N+](=O)[O-])n(C)c(=O)n4C)CC2)cc1,–,–,–,–,–,50µM
SMILES,G9a block,JMJD2A Tudor inh,Sfp inh,L3MBTL1 block,HP1b chromo inh,BAZ2B inh
Cc1cc(NC(=O)c2cc(-c3cccnc3)nc3c(C)c(C)ccc23)no1,–,?,–,–,–,–
CCC1(c2ccccc2)NC(=O)N(CC(=O)Nc2cc(Cl)ccc2N2CCOCC2)C1=O (configuration not stated),35µM,–,·,–,–,–
Cc1ccc(OCCCNCCO)c(Br)c1,–,–,–,·,–,–
COc1ccc(NC(=O)N(C)C[C@H]2Oc3ccc(NC(=O)CCN4CCOCC4)cc3C(=O)N([C@@H](C)CO)C[C@H]2C)cc1,·,–,·,–,–,·
CC(NC(=O)c1ccccc1NC(=O)c1nsc2ccccc12)c1ccccc1 (configuration not stated),–,–,·,·,–,–
Cc1n[nH]c(=S)n1/N=C/c1ccccc1OCc1ccc(Cl)cc1,?,50.1µM,50.1µM,–,–,–
COC(=O)/C(=C\C(=O)c1ccccc1)Nc1ccc(OC)cc1,14µM,35µM,–,–,?,40µM
COCC(=O)N1CCC2(CC1)CN(c1cccc(-c3ccccc3)c1)C2,–[12.7 µM],·,–,·,·,·
CCN(CC)/C(Sc1ccccc1)=C(\C(Cl)=C(Cl)Cl)[N+](=O)[O-],?,–,–,·,–,50µM
CCn1nc(C)c(/C=C2\CCCC3=C2OC(N)=C(C#N)C3c2c(C)nn(CC)c2C)c1C (configuration not stated),50.1µM,·,–,–,·,–
Cc1cc(N2CCN(C)CC2)nc2ccc(NC(=O)c3ccc(Br)o3)cc12,–[12.7 µM],–,–,–,–,–
O=C(NCCc1ccccn1)/C(=C/c1ccco1)NC(=O)c1ccccc1,·,–,?,–,–,–
S=c1nc(-c2ccc(Cl)cc2)[nH][nH]1,0.56µM,?,45µM,·,?,–
COc1cc(/C=C(\C#N)c2nc3ccccc3s2)cc([N+](=O)[O-])c1O,16µM,11µM,–,–,20µM,13µM
Cc1cc(C(=O)N/N=C/c2ccc(N(C)C)o2)cs1,?,–,13µM,·,–,–
Cc1cc(C)cc(OCC(=O)Nc2ccc3c(c2)C(=O)c2ccccc2C3=O)c1,–,–,–,–,–,–
Cc1ccc(C)c(N2CCN(C(=O)C3CCN(S(=O)(=O)c4cn(C)cn4)CC3)CC2)c1,–,–,·,·,–,–
Nc1ccccc1SCC(=O)Nc1ccc2c(c1)OCCO2,28µM,–,–,·,–,–
COc1ccc(-c2c(C)nn3c(C)cc(C)nc23)cc1,·,–,–,–,–,–
CCOC(=O)c1scc(-c2ccc(C)cc2)c1S(=O)(=O)Nc1cc(OC)ccc1OC,?,?,·,·,–,?
COc1ccc(/C=N/Nc2nncc3ccccc23)cc1,?,28.2µM,50.1µM,–,–,25.1µM
Cc1c2cnn(-c3ccccc3)c(=O)c2c(C)n1CC(=O)NCc1ccccc1Br,–,–,·,·,–,–
CC1=CC(C)=Nc2ccc(C)cc2N1,44.7µM,–,–,·,–,–
COc1ccccc1N1CCN(S(=O)(=O)CCNC(=O)CC2CCCCC2)CC1,?,–,·,–,–,–
